In paper PMC7819943, “Rice protein-binding microarrays: a tool to detect cis-acting elements near promoter regions in rice”:
In all, about 39,000 sequences were measured (“fluorescence intensity (a.u.)”: median about 4,300, highest 2% from about 39,000 on). This is one part of a sample in which the highest values are shown more often than they occur.

Molecular target: T1, OsSMF1 (Oryza sativa, UniProt Q6ZLB0 1-436)
T1 sequence: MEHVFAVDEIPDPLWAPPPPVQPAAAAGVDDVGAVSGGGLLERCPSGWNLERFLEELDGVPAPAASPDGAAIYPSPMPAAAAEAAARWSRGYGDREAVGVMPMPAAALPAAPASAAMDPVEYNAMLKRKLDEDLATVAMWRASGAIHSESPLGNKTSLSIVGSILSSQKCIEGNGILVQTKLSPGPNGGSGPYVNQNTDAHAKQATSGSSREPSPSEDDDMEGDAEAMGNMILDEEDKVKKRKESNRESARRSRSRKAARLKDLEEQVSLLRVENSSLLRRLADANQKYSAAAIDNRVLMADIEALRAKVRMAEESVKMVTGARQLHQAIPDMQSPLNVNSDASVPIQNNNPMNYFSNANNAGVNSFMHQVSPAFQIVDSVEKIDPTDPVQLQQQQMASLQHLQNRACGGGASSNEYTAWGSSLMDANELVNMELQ
Assay: protein-binding microarray (RPBM); PBS, 2% BSA, 51.3 ng/ul salmon testes DNA, 50 uM zinc acetate, 200 nM TF, 25 C, 1 h; high values mean tight binding
Conditions: protein: recombinant; tags: N-terminal polyhistidine and DsRed monomer fusion (pET32a); chain copies: 2; label: CyDye5-dUTP incorporated in the synthesized complementary strand; 3' TTTTT single-stranded linker to array surface; dsDNA, one strand shown
Summary of the method: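 The binding signal for each feature is its fluorescence intensity in arbitrary units. An Axon 4000B scanner was used to read a custom Agilent array that had been made double-stranded with Cy5-dUTP primer extension, blocked with 2% BSA, incubated at 25 °C for 1 h with 200 nM protein in PBS, 2% BSA, salmon testes DNA and 50 µM zinc acetate, and washed. The protein was an N-terminal polyhistidine–DsRed transcription factor fusion from E. coli BL21-CodonPlus, purified on Ni–NTA.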

Sequence	binding signal
GCAGGCGTCGGTTTCGCGGCTGGCAGCGGCGGCTCGCTCACGGAGTCACCTAGTGCAG	3200 fluorescence intensity (a.u.)
TCCTTCCATACTGTATAAATACTTTGAAATTCTAATATAGCGGAGTCACCTAGTGCAG	44200 fluorescence intensity (a.u.)
CCCTAGTCTCCTCCCTTGTACATAGGCAAATCCATACGCACGGAGTCACCTAGTGCAG	3640 fluorescence intensity (a.u.)
ACTAGGATGTCACAACAGCCAAACCATCCATATACTGCCACGGAGTCACCTAGTGCAG	3170 fluorescence intensity (a.u.)
AAAAGACTGGAATACGTGGCGAACAAACTTTATTACACAACGGAGTCACCTAGTGCAG	6740 fluorescence intensity (a.u.)
GTCAGTGGCTCAGTGCCACCCGTAGTGTACTGCCACTCCGCGGAGTCACCTAGTGCAG	3370 fluorescence intensity (a.u.)
ATTATTTAAGTGATGATATGTAAATAACGAGTGAAGTTTTCGGAGTCACCTAGTGCAG	3400 fluorescence intensity (a.u.)
AAGGTTTGGAACATTCTGTTACCTATGAATACTGCACAGGCGGAGTCACCTAGTGCAG	11700 fluorescence intensity (a.u.)
AGCGTCACCTCAATGCCACGTGTGATAAAGACCTAGTTAACGGAGTCACCTAGTGCAG	17200 fluorescence intensity (a.u.)
TGTACATTGTTTGAACTAATCAGTAATCATCACAGTGGTTCGGAGTCACCTAGTGCAG	3160 fluorescence intensity (a.u.)
GCCGTTAGTGCCACGTGGCGCCTTCCCATTCGACCGCCGCCGGAGTCACCTAGTGCAG	37400 fluorescence intensity (a.u.)
GCTCCTCCCGTGCCGCCGCCGTCTCGCGCCAGTGCGTCTCCGGAGTCACCTAGTGCAG	3330 fluorescence intensity (a.u.)
AAAATGTGAATCTTTTGTATAGCCAGCTTCTTCTAAAACACGGAGTCACCTAGTGCAG	24900 fluorescence intensity (a.u.)
GGGGTGAAAATGAATTAGATGCCACGTGCAGGTTCGCATGCGGAGTCACCTAGTGCAG	10000 fluorescence intensity (a.u.)
CTAACCACGCCCGCCACGTACGCCGCCTCTGGGACCCCGACGGAGTCACCTAGTGCAG	5440 fluorescence intensity (a.u.)
CGCGGATCGGCCGCGAGGCGCACGTGGACATCACCACCAACGGAGTCACCTAGTGCAG	4220 fluorescence intensity (a.u.)
ATTGGACGATAAAATATTGGACGGTGATTCACCTTTTAGACGGAGTCACCTAGTGCAG	3170 fluorescence intensity (a.u.)
AAGTAGCCCGGATCTCCCAGCTTCCCTCGAGCTGACCTCACGGAGTCACCTAGTGCAG	3960 fluorescence intensity (a.u.)
GGCCGCGTAGGCGCCACATCAGCCAAAACCACCATCAAAACGGAGTCACCTAGTGCAG	4590 fluorescence intensity (a.u.)
CTTCTAGCTGACACCTGTGCGCCGCCGCCTAATTTCAACTCGGAGTCACCTAGTGCAG	3930 fluorescence intensity (a.u.)
GATGATGATGATGATGATGATGAGAAGGTGGTGCCGCCGCCGGAGTCACCTAGTGCAG	4280 fluorescence intensity (a.u.)

Sequence	binding signal
AAACGAATCTAGGAATATATGTGACACATCATAGTACTACCGGAGTCACCTAGTGCAG	4370 fluorescence intensity (a.u.)
GCGGCGCCTCCGGGAAGCGCGGCGCCGCGTCCTCCTCCTCCGGAGTCACCTAGTGCAG	3170 fluorescence intensity (a.u.)
CAACACGCTCGATATCATCTAGTTAAACTAACCTAGTGTGCGGAGTCACCTAGTGCAG	42700 fluorescence intensity (a.u.)
AATTTCAGTACTCAGTTCATTAAATTAATTAAAGAAAGGCCGGAGTCACCTAGTGCAG	51100 fluorescence intensity (a.u.)
AATGTTTGTAGCACGGGAGGCATACCACATACATACATTGCGGAGTCACCTAGTGCAG	3640 fluorescence intensity (a.u.)
CTAGGTCAACACCGCCATGTCAGCGCCACGTCAGCGAAACCGGAGTCACCTAGTGCAG	28700 fluorescence intensity (a.u.)
GCGCCCCATCCACGCGTCATGCATCCACGTCGGGGCTGCACGGAGTCACCTAGTGCAG	11600 fluorescence intensity (a.u.)
TCTTCCAAATGAACTGGCAATATACTTGTACACGTTCTGTCGGAGTCACCTAGTGCAG	3190 fluorescence intensity (a.u.)
CTTGTGGCCCATTAATGGCTCGCGTCGGCCTAATTTTGTGCGGAGTCACCTAGTGCAG	4450 fluorescence intensity (a.u.)
GTCAAAACCGCCACGTAGACGCCACGTCATCGAAACCGCCCGGAGTCACCTAGTGCAG	40400 fluorescence intensity (a.u.)
AGATGATCTAGGCGTGCGTGCATGCATGCGTGGCCCGCCACGGAGTCACCTAGTGCAG	4340 fluorescence intensity (a.u.)
TTTCTCGGAATTTCTGGAAATTTTCTTGGAATTAGTAGAACGGAGTCACCTAGTGCAG	65500 fluorescence intensity (a.u.)
TATTTCTTCACCTTTAGTCATGTCACCTCTCACTTCACACCGGAGTCACCTAGTGCAG	5120 fluorescence intensity (a.u.)
TAATAAGAGGCTGTAAGTCGGCTAAATGCTGAGGTGGAGGCGGAGTCACCTAGTGCAG	8660 fluorescence intensity (a.u.)
GTTAAATTGCCACGTAAGCACCACGTCATACCACGTCAGACGGAGTCACCTAGTGCAG	51500 fluorescence intensity (a.u.)
GCAGTCTTGTAGTCTCGTGCACCAATCGTCGCGCCGCGGCCGGAGTCACCTAGTGCAG	22300 fluorescence intensity (a.u.)
ATATCGACTACACACTGTTCTTGGCTACATCGATTGATTGCGGAGTCACCTAGTGCAG	4840 fluorescence intensity (a.u.)
CGCCGGTGCTGATGCTGATCGATCTTACGTCGCGTCGCGACGGAGTCACCTAGTGCAG	3280 fluorescence intensity (a.u.)
CCAAAGCTGCGCAGCACCCTGAACGGCACCACACCACGGACGGAGTCACCTAGTGCAG	57400 fluorescence intensity (a.u.)
ACGGGCTCGTCGAGCTGCTCTGGTGCAATGGCCACGTCATCGGAGTCACCTAGTGCAG	28400 fluorescence intensity (a.u.)
TTAGCTTCACAGTTCACTGTAGCGTCTAGAAGAGGAACAGCGGAGTCACCTAGTGCAG	63300 fluorescence intensity (a.u.)

Sequence	binding signal
GGCCAGGATGATCGAGCACTTGGTTGTGACACAGAGGGTGCGGAGTCACCTAGTGCAG	3220 fluorescence intensity (a.u.)
AACACCAATCACCACGTACGCCGACCAACCCCATCCACCCCGGAGTCACCTAGTGCAG	6870 fluorescence intensity (a.u.)
CCGAGTCAATACTGCCACGTAGCGCGCCACGTCAGCGAAACGGAGTCACCTAGTGCAG	26300 fluorescence intensity (a.u.)
ACATGGGGAAAACCAGGGACTAAAACTGTAATCAAACAGTCGGAGTCACCTAGTGCAG	29500 fluorescence intensity (a.u.)
GTCGTCTAGTAGTAGTAGCCTACCACCACCTCCCTCGGCGCGGAGTCACCTAGTGCAG	3230 fluorescence intensity (a.u.)
GAAGGAATTGGATTGAATCAGAAAGGGGATCGATTCGATGCGGAGTCACCTAGTGCAG	45200 fluorescence intensity (a.u.)
CTCCTAGCAGCAACAGGGCCACGTTTGCTCTGCGAACAGGCGGAGTCACCTAGTGCAG	4590 fluorescence intensity (a.u.)
AAATATAGAGATTTATTAACATAACAGCCTATCCACGTGGCGGAGTCACCTAGTGCAG	17200 fluorescence intensity (a.u.)
CTTCAGGGTCTAGTCTTTTCAAACCATCGGAGTTATCGTCCGGAGTCACCTAGTGCAG	3530 fluorescence intensity (a.u.)
GTCATGGATCAAATCATCATGTATATCATCCGTCGTCGTGCGGAGTCACCTAGTGCAG	3180 fluorescence intensity (a.u.)
TTTTCCAACTTACCTCCTTCATTTTCCACGCGCACATTTTCGGAGTCACCTAGTGCAG	65500 fluorescence intensity (a.u.)
GCTAGCGCGCATTGACCAAGATCCGATTTGTATGCTAGTGCGGAGTCACCTAGTGCAG	4060 fluorescence intensity (a.u.)
ATATTCATATGACATGACACGTAAATGTCACGTAGGATATCGGAGTCACCTAGTGCAG	3700 fluorescence intensity (a.u.)
GGCGGCGTTCGCGGCGGCGACGTGGGCGTACCTGACGGCGCGGAGTCACCTAGTGCAG	3590 fluorescence intensity (a.u.)
CGGTGGCAGCCCGGCGGCGTGGAGCGCGCTGCTTAGCGCGCGGAGTCACCTAGTGCAG	53600 fluorescence intensity (a.u.)
AATCTACTTCCTCCGTTTTATGTTATAAGACTTTCTAGCACGGAGTCACCTAGTGCAG	3140 fluorescence intensity (a.u.)
ACCAAAATTCTCATATCTCTCAACTAAACAAAACTCTTAACGGAGTCACCTAGTGCAG	3300 fluorescence intensity (a.u.)
AAGGAAGTCGTTTTGGACAGCGACACAGTCTCTAAAACACCGGAGTCACCTAGTGCAG	58900 fluorescence intensity (a.u.)
CGAAGACTAAGTCAACACCACCACGTAGTCGCCACATCAGCGGAGTCACCTAGTGCAG	8880 fluorescence intensity (a.u.)
AGACACAGCACACCCACTCACTCTGCTCACTCTCCCATACCGGAGTCACCTAGTGCAG	39100 fluorescence intensity (a.u.)
ATATTGTCACGTGTCACATGTTAGTTTGTTCAGGAACGGACGGAGTCACCTAGTGCAG	5880 fluorescence intensity (a.u.)
